Over roughly 81,000 sequences, “one-hybrid fitness for binding parS DNA” has its median near -0.17; the highest 2% begin near 0.51. The list comes from a sample in which the highest values are over-represented; it also holds similar and randomly drawn sequences.

From a collection of fitness landscapes (doi:10.1016/j.celrep.2020.107928) come the findings set out here.

The labels stand for the following.
B1: Caulobacter ParB omega fusion; a variant is named by its letters at X, in order, B8GW30 (parent)
chain: MESVVVGEPGMSEGRRGLGRGLSALLGEVDAAPAQAPGEQLGGSREAPIEILQRNPDQPRRTFREEDLEDLSNSIREKGVLQPILVRPSPDTAGEYQIVAGERAWRAAQRAGLKTVPIMVRELDDLAVLEIGIIENVQRADLNVLEEALSYKVLMEKFERTQENIAQTIGKSXSHVANXMRLLXLPDEVQSYLVSGELTAXHARAIAAAADPVALAKQIIEGGLSVRETEALARKAPNLSAGKSKGGRPPRVKDTDTQALESDLSSVLGLDVSIDHRGSTGTLTITYATLEQLDDLCNRLTRGI

In the assay the parent is B1. The experiment in a line: one-hybrid fitness for binding parS DNA (scaled: cognate 1, non-cognate 0); higher = stronger binding. The following applies: with parS DNA site. The essentials:
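Caulobacter ParB libraries with four specificity codons randomised were screened by bacterial one-hybrid selection in the E. coli USO strain, using a HIS3 reporter whose site lies 19 bp from the promoter. Selection ran for 48 hours at 37°C on M9 lacking histidine, with 0.1 mM IPTG and 5 mM 3-AT. Plasmids were Illumina-sequenced before and after selection, three replicate libraries were pooled, and variants with under 10 reads were dropped. Fitness is the log change in each variant's read ratio to wild type, rescaled against the cognate and non-cognate sites.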
As for YMAC, the “one-hybrid fitness for binding parS DNA” value is at most 0.2.
For EHCS the value was at most 0.2; for RYSK, at most 0.2; for RYLC, 0.955.
As for RYSC, the “one-hybrid fitness for binding parS DNA” value turned out to be 0.929.
For the variant RYQC, the “one-hybrid fitness for binding parS DNA” value worked out at 0.898.
Consider RYSF, for which the “one-hybrid fitness for binding parS DNA” value is at most 0.2.
In the case of RYHR it was at most 0.2.
RYHC: the “one-hybrid fitness for binding parS DNA” value stood at 0.949.
For the variant RYQP, the “one-hybrid fitness for binding parS DNA” value was at most 0.2.
Regarding RYQN, the “one-hybrid fitness for binding parS DNA” value is 0.318.
For the variant RYHY, the “one-hybrid fitness for binding parS DNA” value is 0.423.
For RYLK the value was at most 0.2; for RYLR, at most 0.2.
Take SLCV: the “one-hybrid fitness for binding parS DNA” value was at most 0.2.
Regarding CHLH, the “one-hybrid fitness for binding parS DNA” value is at most 0.2.
For CAHG the value was at most 0.2.
For the variant MLWF, the “one-hybrid fitness for binding parS DNA” value stood at 0.204.
In the case of KWCS it was at most 0.2; in that of VPGF, at most 0.2.
As to PGPY, the “one-hybrid fitness for binding parS DNA” value is at most 0.2.
For ELLG the value was at most 0.2; for NRNN, at most 0.2.
In the case of TSHR, the “one-hybrid fitness for binding parS DNA” value is at most 0.2.
For SYEV, the “one-hybrid fitness for binding parS DNA” value is at most 0.2.
For RYWC the value was 0.887.
For RYCR the value was at most 0.2; for RYCF, at most 0.2; for RYWF, 0.258.
For the variant RYYQ, the “one-hybrid fitness for binding parS DNA” value was at most 0.2.
As to RYWR, the “one-hybrid fitness for binding parS DNA” value was at most 0.2.
For RYRM the value was 0.328; for RYCC, 0.903; for RYRK, at most 0.2.
Consider RYYR, for which the “one-hybrid fitness for binding parS DNA” value was at most 0.2.
In the case of RYYC it was 0.975; in that of RYRC, 0.798.
In the case of QPAG, the “one-hybrid fitness for binding parS DNA” value was at most 0.2.
For WKQT the value was at most 0.2.
In the case of SDLQ it was at most 0.2; in that of CPED, at most 0.2.
As for GWLY, the “one-hybrid fitness for binding parS DNA” value was at most 0.2.
For RYGC, the “one-hybrid fitness for binding parS DNA” value came to 0.914.
Consider RYGH, for which the “one-hybrid fitness for binding parS DNA” value is at most 0.2.
In the case of RYGP it was at most 0.2; in that of DNPV, at most 0.2; in that of RFYG, 0.899.
In the case of RFRG it was 0.992; in that of DFRG, at most 0.2; in that of DFYG, at most 0.2.
Consider NFYG, for which the “one-hybrid fitness for binding parS DNA” value was at most 0.2.
With NFCG, the “one-hybrid fitness for binding parS DNA” value is at most 0.2.
Take NFHG: the “one-hybrid fitness for binding parS DNA” value is at most 0.2.
SFCG: the “one-hybrid fitness for binding parS DNA” value was at most 0.2.
Take NFRG: the “one-hybrid fitness for binding parS DNA” value was at most 0.2.
Take RFHG: the “one-hybrid fitness for binding parS DNA” value turned out to be 0.974.
For DFHG the value was at most 0.2; for RFCG, 0.895.
In the case of QYLK it was at most 0.2.
In the case of ALTP it was at most 0.2; in that of ELKN, at most 0.2.
For the variant VNHC, the “one-hybrid fitness for binding parS DNA” value was at most 0.2.
As for DHWC, the “one-hybrid fitness for binding parS DNA” value is at most 0.2.
Take FRFT: the “one-hybrid fitness for binding parS DNA” value was at most 0.2.
For TDKR the value was at most 0.2.
FTYC: the “one-hybrid fitness for binding parS DNA” value was at most 0.2.
For QQPP the value was at most 0.2; for WLFI, at most 0.2.
On to AEPL, for which the “one-hybrid fitness for binding parS DNA” value is at most 0.2.
For RFLH, the “one-hybrid fitness for binding parS DNA” value stood at 0.217.
For RFGD the value was at most 0.2; for RFGG, 0.918.
RFLG: the “one-hybrid fitness for binding parS DNA” value worked out at 0.891.
Consider NFGG, for which the “one-hybrid fitness for binding parS DNA” value is at most 0.2.
For DFLG the value was at most 0.2; for QKFT, at most 0.2; for TIPM, at most 0.2.
For the variant DRAA, the “one-hybrid fitness for binding parS DNA” value was at most 0.2.
In the case of RRFA, the “one-hybrid fitness for binding parS DNA” value was determined as 0.806.
Turning to NRFA, the “one-hybrid fitness for binding parS DNA” value is at most 0.2.
In the case of NRAA it was at most 0.2.
As for RRAA, the “one-hybrid fitness for binding parS DNA” value came out at 0.724.
Take DRFA: the “one-hybrid fitness for binding parS DNA” value was at most 0.2.
For RAFI the value was at most 0.2; for DPVD, at most 0.2; for RHKG, 0.879.
For RHVG the value was 0.847; for RHKD, at most 0.2; for RHVH, at most 0.2.
For RHVP the value was at most 0.2.
As to RHKH, the “one-hybrid fitness for binding parS DNA” value is 0.248.
With QEEC, the “one-hybrid fitness for binding parS DNA” value is at most 0.2.
For PYTA the value was at most 0.2; for QTGF, at most 0.2.
As to RWHH, the “one-hybrid fitness for binding parS DNA” value was at most 0.2.
For RWLF the value was at most 0.2; for RWRG, 0.881.
In the case of RWHP it was at most 0.2.
Regarding RWRQ, the “one-hybrid fitness for binding parS DNA” value was at most 0.2.
In the case of RWRY it was 0.494; in that of RWNN, 0.355; in that of RWLG, 0.685.
For RWLY the value was 0.266; for RWNP, at most 0.2; for RWHG, 0.754.
Turning to RWNG, the “one-hybrid fitness for binding parS DNA” value came to 0.797.
As to DKAC, the “one-hybrid fitness for binding parS DNA” value is at most 0.2.
For PMRT the value was at most 0.2; for CRCT, at most 0.2.
In the case of TSLF it was at most 0.2; in that of MEYL, at most 0.2.
In the case of QCLV, the “one-hybrid fitness for binding parS DNA” value is at most 0.2.
For EWYS the value was at most 0.2.
For RWGG the value was 0.63; for RWYF, at most 0.2.
For RWPG the value was 0.406; for RWSQ, at most 0.2.
Take RWSG: the “one-hybrid fitness for binding parS DNA” value was found to be 0.769.
For RWSR the value was at most 0.2; for RWGF, at most 0.2.
For RWYG the value was 0.714; for RWYM, at most 0.2; for RWIF, at most 0.2.
For RWGM the value was at most 0.2; for RWIG, 0.569.
Take PNWL: the “one-hybrid fitness for binding parS DNA” value was at most 0.2.
Consider PCED, for which the “one-hybrid fitness for binding parS DNA” value is at most 0.2.
For HNST the value was at most 0.2; for SHDR, at most 0.2; for PGRS, at most 0.2.
In the case of GDYR it was at most 0.2; in that of GWST, at most 0.2; in that of QTYA, at most 0.2.
In the case of NGRC it was at most 0.2; in that of RWDF, at most 0.2; in that of RWWG, 0.641.
As for RWWR, the “one-hybrid fitness for binding parS DNA” value was at most 0.2.
For RWCG the value was 0.688; for RWDG, 0.616; for RWQM, at most 0.2.
On to RWQK, for which the “one-hybrid fitness for binding parS DNA” value was at most 0.2.
Take RWWY: the “one-hybrid fitness for binding parS DNA” value is at most 0.2.
For RWQG the value was 0.741; for RWCM, at most 0.2.
For RWCR the value was at most 0.2; for RWDK, at most 0.2.
QCIG: the “one-hybrid fitness for binding parS DNA” value is at most 0.2.
For the variant ILHY, the “one-hybrid fitness for binding parS DNA” value is at most 0.2.
Regarding PETC, the “one-hybrid fitness for binding parS DNA” value was at most 0.2.
Regarding RDAC, the “one-hybrid fitness for binding parS DNA” value is at most 0.2.
Turning to CSPC, the “one-hybrid fitness for binding parS DNA” value is at most 0.2.
As to WCDG, the “one-hybrid fitness for binding parS DNA” value was at most 0.2.
In the case of TEMT it was at most 0.2.
For QRMV, the “one-hybrid fitness for binding parS DNA” value was at most 0.2.
Consider PGQN, for which the “one-hybrid fitness for binding parS DNA” value was at most 0.2.
